Measurements reported in PubChem BioAssay (EPA / NIEHS).
Calls of active or inactive are those of the source. How the source made its calls: active means hit-call score of the fitted dose curve at least 0.9, where 1 is the maximum; inactive means score below 0.9.

Experiment: ATG_E_Box_CIS: Attagene CIS-FACTORIAL HepG2 Assay for human Enhancer Box (E-box) (AID 2282936)
Details: HepG2 E-box cis-reporter transcription, actives raise or lower the signal
Protocol: ATG_CIS is a cell-based, multiplexed-readout assay that uses HepG2, a human liver cell line, with measurements taken at 24 hours after chemical dosing in a 24-well plate.ATG_E_Box_CIS is one of 52 assay component(s) measured or calculated from the ATG_CIS assay. It is designed to make measurements of mRNA induction, a form of inducible reporter, as detected with fluorescence intensity signals by Reverse transcription polymerase chain reaction (RT-PCR) and Capillary electrophoresis technology.Data from the assay component ATG_E_Box_CIS was analyzed into 1 assay endpoint. This assay endpoint, ATG_E_Box_CIS, was analyzed with bidirectional fitting relative to DMSO as the negative control and baseline of activity. Using a type of inducible reporter, measures of mRNA for gain or loss-of-signal activity can be used to understand the reporter gene at the transcription factor-level as they relate to the gene USF1. Furthermore, this assay endpoint can be referred to as a primary readout, because this assay has produced multiple assay endpoints where this one serves a reporter gene function. To generalize the intended target to other relatable targets, this assay endpoint is annotated to the dna binding intended target family, where the subfamily is basic helix-loop-helix protein.
Human liver HepG2 cells are transiently transfected with multiple reporter transcription units (MRTUs) in 6-well plates using FuGene 6 reagent (Roche; 3 ml FuGene/1 mg DNA). The MRTU constructs are regulated by a cis-regulating element (promoter). […] A major difference between the CIS and TRANS system is that in CIS activities of endogenous TFs are measured, whereas the TRANS assay evaluates changes in activities of exogenous, chimeric NR-Gal4 proteins. […] At the end of 24 hour incubation, total RNA was isolated using TriZol reagent (Invitrogen). The isolated RNA is then reverse-transcribed using oligo(dT) primer and Mo-MLV reverse transcriptase (Invitrogen) with DNAse I (Ambion) treatment for 30 min. The one-tenth of the produced cDNA was amplified by PCR using Taq DNA polymerase (Invitrogen) and two reporter sequence-specific primers. The PCR products were fluorescently labeled by primer extension with 6-arboxyfluorescein (6-FAM) 5'-labeled reporter sequence-specific primer (2 min at 95 C, 20 s at 68 C and 10 min at 72 C) and these products were digested with 5U of HpaI (New England Biolabs) for 2h at 37 C. The fragments were purified using Qiaquick PCR columns (Qiagen), analyzed on an ABI 3130xL genetic analyzer (Applied Biosystems) with peak positions identified by using a set of X-rhodamine (ROX)-labeled MapMarker1000 molecular weight standards (BioVentures). The raw capillary electrophoresis data was processed using Attagraph software (Attagene).

| SMILES | outcome | AC50 |
| --- | --- | --- |
| CCC(=O)OC(C)c1ccccc1 (stereo not given) | inactive | – |
| C=C(C)CCCC | inactive | – |
| NC(O)(C(F)(F)F)C(F)(F)F | inactive | – |
| O=C(O)C(F)(F)C(F)(F)C(F)(F)OC(F)(C(F)(F)F)C(F)(F)F | inactive | – |
| O=C(c1ccccc1)c1ccc(Cl)cc1 | inactive | – |
| FC(F)(F)C(F)(F)C(F)(F)C(F)(F)C(F)(F)C(F)(F)C(F)(F)CCI | inactive | – |
| O=C(O)CCC(F)(F)C(F)(F)C(F)(F)F | inactive | – |
| Cc1ccc(S(=O)(=O)C(I)I)cc1 | – | 24.3 µM (active) |
| Nc1cccnc1N | inactive | – |
| CCN(CC)c1ccc(N=Nc2ccccc2)cc1 | – | 20.9 µM (active) |
| CCC(C)CO (stereo not given) | inactive | – |
| C=CCOC(=O)CC(C)C | inactive | – |
| O=C(Cl)c1ccc(Cl)cc1Cl | inactive | – |
| C=C(C)C(=O)OCC(F)(F)C(F)(F)C(F)(F)C(F)F | inactive | – |
| CC(C)OC=O | inactive | – |
| Cc1ccc(O)cn1 | inactive | – |
| O=C(F)C1(F)C(F)(F)C(F)(F)C(F)(F)C(F)(F)C1(F)F | inactive | – |
| O=C1C=CC(=O)N1c1ccccc1 | inactive | – |
| OCCCC(F)(F)C(F)(F)C(F)(F)C(F)(F)C(F)(F)C(F)(F)C(F)(F)C(F)(F)F | inactive | – |
| NCC(F)(F)C(F)(F)C(F)(F)C(F)(F)C(F)(F)C(F)(F)F | inactive | – |

| SMILES | outcome | AC50 |
| --- | --- | --- |
| C#CC(O)CCC (stereo not given) | inactive | – |
| N#CCCOCCC#N | inactive | – |
| CCn1c2ccccc2c2ccccc21 | inactive | – |
| Brc1nc2ccccc2s1 | – | 100 µM (active) |
| CC(=O)c1ccccc1N | inactive | – |
| Nc1c(Br)cc([N+](=O)[O-])cc1Br | inactive | – |
| CCC(Cc1c(I)cc(I)c(N)c1I)C(=O)O (stereo not given) | inactive | – |
| CC1CCCCC1 | inactive | – |
| CC(C)(C)C(=O)C1C(=O)c2ccccc2C1=O | inactive | – |
| CO[Si](CCCOCC1CO1)(OC)OC (stereo not given) | inactive | – |
| O=C(Cl)C(F)(F)C(F)(F)C(F)(F)C(F)(F)C(F)(F)C(F)(F)C(F)(F)F | inactive | – |
| CCCC(=O)OCC(COC(=O)CCC)OC(=O)CCC | inactive | – |
| CN(C(=O)C(F)(F)C(F)(F)C(F)(F)F)[Si](C)(C)C | inactive | – |
| CCCCOC(=O)[C@H](C)O | inactive | – |
| CCN=c1cc2oc3cc(NCC)c(C)cc3c(-c3ccccc3C(=O)OCC)c-2cc1C | – | 11.1 µM (active) |
| O=C(Cl)C(F)(F)C(F)(F)C(F)(F)C(F)(F)C(F)(F)C(F)(F)F | inactive | – |
| CCOC(=O)CC(=O)C(F)(F)C(F)(F)F | inactive | – |
| CCCCCCCCn1sc(Cl)c(Cl)c1=O | inactive | – |
| F[Si-2](F)(F)(F)(F)F | inactive | – |
| C[C@]12CC[C@H]3C(=CCc4cc(O)ccc43)[C@@H]1CCC2=O | inactive | – |
